According to PubChem BioAssay AID504339 (National Center for Advancing Translational Sciences (NCATS), 2011):
About 17,000 (4.4%) of roughly 390,000 compounds were called active. Entries that show only a call come without a potency. About 8% were inconclusive and are not listed. The sample holds actives, similar compounds and a random draw of the others, so the mix is not that of the screen. Calls follow the shape of the dose curve; as a rule, active = well fitted inhibition curve with a large enough effect; inconclusive = small, poorly fitted or top-dose-only effect; inactive = no such curve, though single readings can be large or run the other way.

Target: Lysine-specific demethylase 4A (Homo sapiens) (UniProt O75164)
Assay: qHTS Assay for Inhibitors of JMJD2A-Tudor Domain; also: nearly all actives have a fitted effect of over 50% in size
Conditions: AlphaScreen JMJD2A-Tudor / H3K4me3 peptide binding; series mostly up to 114 µM
Potency is read from the fitted curve at half-maximal effect.

Sequence of Lysine-specific demethylase 4A (Homo sapiens) (O75164 whole entry, looked up, the tested form may be a part): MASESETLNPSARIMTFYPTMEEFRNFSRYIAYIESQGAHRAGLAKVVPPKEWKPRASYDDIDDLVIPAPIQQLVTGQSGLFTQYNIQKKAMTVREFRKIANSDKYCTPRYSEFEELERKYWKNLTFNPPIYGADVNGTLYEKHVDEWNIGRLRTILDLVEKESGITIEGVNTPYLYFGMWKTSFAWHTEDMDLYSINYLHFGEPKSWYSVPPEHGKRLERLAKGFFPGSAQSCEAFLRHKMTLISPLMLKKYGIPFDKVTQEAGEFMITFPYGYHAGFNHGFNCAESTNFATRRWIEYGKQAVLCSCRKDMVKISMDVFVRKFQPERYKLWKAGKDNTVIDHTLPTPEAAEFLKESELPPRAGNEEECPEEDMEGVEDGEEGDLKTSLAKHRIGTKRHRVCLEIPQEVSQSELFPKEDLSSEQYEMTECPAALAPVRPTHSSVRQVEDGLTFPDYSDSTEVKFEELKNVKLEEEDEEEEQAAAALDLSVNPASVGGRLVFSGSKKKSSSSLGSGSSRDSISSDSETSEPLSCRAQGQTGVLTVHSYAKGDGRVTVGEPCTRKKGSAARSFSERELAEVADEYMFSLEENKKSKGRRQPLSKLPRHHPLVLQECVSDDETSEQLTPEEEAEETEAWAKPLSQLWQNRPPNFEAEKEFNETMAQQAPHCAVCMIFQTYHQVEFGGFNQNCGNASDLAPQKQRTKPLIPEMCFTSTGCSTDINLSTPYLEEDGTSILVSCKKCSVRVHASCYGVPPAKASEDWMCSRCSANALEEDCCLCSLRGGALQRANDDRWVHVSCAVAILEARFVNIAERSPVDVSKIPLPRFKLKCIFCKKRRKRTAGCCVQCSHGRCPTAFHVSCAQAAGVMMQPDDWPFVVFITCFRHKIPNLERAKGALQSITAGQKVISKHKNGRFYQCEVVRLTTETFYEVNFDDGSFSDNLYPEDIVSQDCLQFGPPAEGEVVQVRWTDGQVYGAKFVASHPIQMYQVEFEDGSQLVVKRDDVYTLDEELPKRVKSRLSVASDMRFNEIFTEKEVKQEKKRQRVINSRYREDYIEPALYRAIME

| Compound | Potency |
| --- | --- |
| O=C(COc1ccccc1Cl)N1CCCCCCC1 | inactive |
| COc1cc(C(=O)NCCc2csc3nc(-c4ccccc4C)nn23)cc(OC)c1OC | inactive |
| CCN(CC)S(=O)(=O)c1ccc2c(c1)nc(CN(C)C(=O)Nc1ccc(Cl)cc1)n2C | inactive |
| Cc1ccc(-n2c(N)c(C(=O)N3CCOCC3)sc2=S)c(C)c1 | 35.5 µM (active) |
| Cc1ccc(C)c(N2CCN(C(=O)Cc3c(C(=O)O)c(C)cn3C)CC2)c1 | inactive |
| COc1cccc(-c2nnc3n(CCc4ccccc4)c(=O)c4ccccc4n23)c1O | inactive |
| Cc1nn(CC(=O)Nc2ccc3c(c2)OCO3)c(C)c1[N+](=O)[O-] | inactive |
| CCCN(CCC)CCCNC(=O)Cn1ncc2c3ccccc3n(Cc3ccccc3)c2c1=O | inactive |
| CCOc1ccc(CCNC(=O)c2c(C)oc3ncn(C)c(=O)c23)cc1 | inactive |
| CCOc1ccccc1NC(=O)CN1CCN(S(=O)(=O)c2ccc(Br)cc2)CC1 | inactive |
| N#Cc1c(N2CCCCC2)nc(N)c2c(N)nc(SCC(=O)O)cc12 | 50.1 µM (active) |
| O=C(O)c1n[nH]nc1-c1ccccc1 | 4.47 µM (active) |
| COc1ccc(N2CCN(S(=O)(=O)CCNC(=O)C(c3ccccc3)c3ccccc3)CC2)cc1 | inactive |
| CCC(=O)N1CCc2cc(CNS(=O)(=O)c3ccc(Br)s3)ccc21 | inactive |
| CCn1c(C(C)NC(=O)c2ccc(C)cc2)n[nH]c1=S (stereo not drawn) | 6.31 µM (active) |
| Cc1ccc(Cn2cc(CCC(=O)NCc3ccc(OC(C)C)cc3)c3ccccc32)cc1 | inactive |
| COc1ccc(OC)c(NC(=O)CSC2=Nc3ccccc3C3=NC(CC(=O)NCCc4ccccc4)C(=O)N23)c1 (stereo not drawn) | inactive |
| O=C(Cn1ncc(N2CCCC2)c(Br)c1=O)c1ccc(Cl)cc1 | inactive |
| CN1CCN(C(=O)c2ccc(-c3ccc(Br)cc3)o2)CC1 | inactive |
| Cc1c(Cl)cccc1NC(=O)C1CCCN(C(=O)c2cnn(-c3ccccc3)c2-n2cccc2)C1 (stereo not drawn) | inactive |
| Fc1ccc(C(Nc2ccc(Cl)c(C(F)(F)F)c2)c2nnc(-c3ccccc3)o2)cc1 (stereo not drawn) | inactive |

| Compound | Potency |
| --- | --- |
| Cc1nc2ccc(S(=O)(=O)N(CC(=O)Nc3ccc(F)cc3)Cc3ccccc3)cc2s1 | inactive |
| c1ccc(CSc2nnc(-c3ccco3)c(-c3ccco3)n2)cc1 | 17.8 µM (active) |
| Cc1cccc(N2CCN(C(=O)CCn3c(=O)c4cccn4c4cccnc43)CC2C)c1 (stereo not drawn) | inactive |
| O=C(Cc1ccc(Cl)cc1)NC1CCS(=O)(=O)C1 (stereo not drawn) | inactive |
| COc1ccc2oc(=O)cc(CN3CCOCC3)c2c1 | inactive |
| COc1ccc(NC(=O)NC2CC3CCCC(C2)N3Cc2ccccc2)cc1 (stereo not drawn) | inactive |
| COc1ccc(CC(=O)Nc2ccccc2NC(=O)c2ccco2)cc1OC | inactive |
| O=S(=O)(c1ccccc1)c1nc(-c2ccccc2F)oc1NCc1cccnc1 | inactive |
| CCC(=O)N1CCc2cc(S(=O)(=O)NC(Cc3ccccc3)C(=O)NCc3ccccc3)ccc21 (stereo not drawn) | inactive |
| O=C(Nc1nnc(-c2ccco2)o1)c1ccc(S(=O)(=O)N2CCOCC2)cc1 | 79.4 µM (active) |
| CC(=O)Nc1cccc(NC(=O)CSc2nccn2Cc2ccc3c(c2)OCO3)c1 | inactive |
| Cc1ccc(C)c2sc(NC(=O)c3ccc(S(=O)(=O)N4CCCC4)cc3)nc12 | inactive |
| COc1ccc(C2/C(=C(/O)c3ccc(OC(C)C)cc3)C(=O)C(=O)N2CCCN2CCOCC2)cc1 (stereo not drawn) | inactive |
| COc1cccc(NC(=O)N(Cc2cn(C)c3ccccc23)C2CCCCCC2)c1 | inactive |
| Cc1nc2ccccc2nc1N/N=C/c1ccc(O)cc1O | 14.1 µM (active) |
| O=C(O)C1CCN1C1CCCCC1 (stereo not drawn) | 31.6 µM (active) |
| CCOc1c(Br)cc(/C=C2\C(=O)N(CCC#N)N=C2C)cc1OC | inactive |
| Cc1ccccc1CNC(=O)CSc1nnc(C)c2c(C)n(-c3ccccc3)nc12 | inactive |
| COc1ccc(-n2c(SCC(=O)Nc3ccc(Cl)c(C)c3)nc3n[nH]c(C)c3c2=N)cc1 | inactive |
| CCN1CCN(Cc2c(O)ccc3oc(C)c(C(=O)Nc4ccc(C)cc4C)c23)CC1 | inactive |
| O=c1nc2s/c(=C\c3ccco3)c(=O)n2nc1Cc1ccccc1 | 50.1 µM (active) |

| Compound | Potency |
| --- | --- |
| CCOc1ccc(CC(=O)NC2CCN(Cc3ccccc3)CC2)cc1 | inactive |
| CCOC(=O)c1c(C)n(S(=O)(=O)c2ccc(C)cc2C)c2ccc(NS(=O)(=O)c3ccc(C)cc3C)cc12 | inactive |
| COc1cc(/C=N/Nc2ccc(C)cc2)cc(Br)c1O | 50.1 µM (active) |
| CCCn1c2ccccc2c2cnn(CC(=O)N3CCCC(C(=O)OCC)C3)c(=O)c21 (stereo not drawn) | 79.4 µM (active) |
| CCc1ccc(NC(=O)CCCc2nnc3n(CCCOC)c(=O)c4sccc4n23)cc1 | inactive |
| Cc1ccc(NC(=O)C(Cc2ccccc2)NS(=O)(=O)c2ccc3c(c2)oc(=O)n3C)cc1C (stereo not drawn) | inactive |
| CCc1c(C)sc(NC(=O)C2c3ccccc3Oc3ccccc32)c1C(=O)OC(C)C | inactive |
| O=C(Nc1ccc(OC(F)(F)F)cc1)c1cc2c(=O)n3ccccc3nc2s1 | inactive |
| COc1cc(/C=C/C(=O)OCC(=O)c2ccccc2)cc(OC)c1OC | inactive |
| Cc1cc(C)c2oc(C(=O)Nc3c(C(=O)Nc4ccccc4)oc4ccccc34)cc(=O)c2c1 | inactive |
| O=S1(=O)CCN(Cc2ccccc2Cl)CC1 | inactive |
| CCCCN(C(=O)C1CCC1)c1c(N)n(Cc2ccccc2)c(=O)[nH]c1=O | inactive |
| CCCCCn1c(=O)[nH]c2cc(C(=O)Nc3cc(C)cc(C)c3)ccc2c1=O | inactive |
| Cc1cccc(NC(=O)c2cc3c(C)nn(-c4ccccc4)c3s2)c1 | inactive |
| CCOc1ccccc1NC(=O)Cn1nnc(C(=O)Nc2ccc(C)c(C)c2)c1N | inactive |
| CN1/C(=c2/s/c(=C3/C(=O)N(c4ccccc4)NC3=Nc3ccccc3)n(C)c2=O)C(C)(C)c2ccccc21 | 28.2 µM (active) |
| CCN(C(=O)CN1CCN(Cc2ccccc2)CC1)c1c(N)n(Cc2ccccc2)c(=O)[nH]c1=O | 12.6 µM (active) |
| CC1=C(C(=O)Nc2ccccc2)C(c2ccc(C)cc2)n2nc(SCc3ccccc3C)nc2N1 (stereo not drawn) | inactive |
| COc1ccc(-c2cc(C(=O)Nc3sc4c(c3C(N)=O)CCCC4)no2)cc1 | inactive |
| CCOc1ccc(NC(=O)CCS(=O)(=O)c2cccc3nsnc23)cc1 | inactive |
| CCOc1ccccc1NC(=O)Cn1c(=O)n(-c2cccc(C)c2)c(=O)c2c1c1cc(OC)ccc1n2C | inactive |
